Results taken from PubChem BioAssay (NCI).
The panel holds about 79,000 compounds, 15% with a hit somewhere; the sample as a whole holds those more often. Active and inactive are the calls of the source. Rule as the data show it: active = growth inhibition above about 70%; inactive = the rest.

Columns and labels:
[1] = NCI Yeast Anticancer Drug Screen. Data for the rad50 strain (AID 155);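 also: 0% = growth of vehicle-only cultures of the same strain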; settings: S. cerevisiae rad50 strain growth inhibition, hits give high values
In short: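 Vehicle-treated cultures provide the reference for the growth inhibition reported for compound-exposed, repair-deficient yeast.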

[2] = NCI Yeast Anticancer Drug Screen. Data for the mec2-1 strain (AID 157); settings: S. cerevisiae mec2-1 strain, hits give high values
In short: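 Growth inhibition is read against vehicle-treated controls after compound exposure of the mec2-1 yeast strain, which is defective in DNA damage repair or cell cycle control.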

[3] = NCI Yeast Anticancer Drug Screen. Data for the sgs1 mgt1 strain (AID 161);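 also: 0% = growth of cultures given vehicle only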; settings: S. cerevisiae sgs1 mgt1 strain, hits give high values
In short: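 Yeast cells carrying a defined DNA-repair defect were exposed to test compounds. Growth inhibition was measured relative to vehicle-treated controls.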

[4] = NCI Yeast Anticancer Drug Screen. Data for the cln2 rad14 strain (AID 165);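 also: 0% = growth equal to vehicle treated cultures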; settings: S. cerevisiae cln2 rad14 strain, hits give high values
In short: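 Growth inhibition, relative to vehicle-treated controls, is the read-out. The test organism is a yeast strain with defined genetic alterations, cln2 rad14.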

[5] = NCI Yeast Anticancer Drug Screen. Data for the bub3 strain (AID 167); settings: S. cerevisiae bub3 mutant strain, hits give high values
In short: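 Mutant yeast screening strain plus compound; vehicle-treated cultures serve as the 0% inhibition reference.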

[6] = NCI Yeast Anticancer Drug Screen. Data for the mlh1 rad18 strain (AID 175); settings: S. cerevisiae mlh1 rad18 strain growth inhibition, hits give high values
In short: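 Cells of a genetically altered yeast strain, deficient in DNA damage repair, were treated with compound. Their growth was then compared with that of vehicle-treated cultures to give inhibition.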

[7] = at 5.0 µM (retest, dose inferred, filed as 0.5)
[8] = at 50.0 µM (retest, dose inferred, filed as 5.0)

Measured: growth inhibition

COC1=CC(C)(C)C=C([Se][Se]C2=CC(C)(C)C=C(OC)C2=O)C1=O
inactive: [4]; at 50.0 µM 68.5% | [5]; [8] 61% | [5]; at 50.0 µM 64.7%
active: [1]; [7] 82% | [1]; [8] 79% | [1]; at 50.0 µM 83.5% | [2]; [7] 83% | [2]; [8] 76% | [2]; at 50.0 µM 88.9% | [3]; [7] 86% | [3]; [8] 87% | [3]; at 50.0 µM 83% | [4]; [7] 77% | [4]; [8] 75% | [5]; [7] 71% | [6]; [7] 81% | [6]; [8] 79% | [6]; at 50.0 µM 85.5%

CCC(C)N1CN(c2ccccc2)C2(CCN(CCCC3(c4ccc(F)cc4)OCCO3)CC2)C1=O (configuration not stated)
active: [1]; [8] 93% | [2]; [8] 98% | [3]; [8] 95% | [4]; [8] 92% | [4]; at 50.0 µM 74.5% | [5]; [8] 94% | [6]; [8] 96%
inactive: [1]; [7] -9% | [1]; at 50.0 µM -0.8% | [2]; [7] -7% | [2]; at 50.0 µM 5.3% | [3]; [7] -6% | [3]; at 50.0 µM 34% | [4]; [7] -7% | [5]; [7] -2% | [5]; at 50.0 µM 7.55% | [6]; [7] -3% | [6]; at 50.0 µM 31%

O=[N+]([O-])C(Br)CO (configuration not stated)
inactive: [1]; [7] 2% | [2]; [7] 2% | [3]; [7] 3% | [4]; [7] 9% | [5]; [7] 7% | [6]; [7] 4%
active: [1]; [8] 91% | [1]; at 50.0 µM 76% | [2]; [8] 99% | [2]; at 50.0 µM 89% | [3]; [8] 94% | [3]; at 50.0 µM 79% | [4]; [8] 95% | [4]; at 50.0 µM 84.8% | [5]; [8] 99% | [5]; at 50.0 µM 94% | [6]; [8] 97% | [6]; at 50.0 µM 88.1%

Nc1c(Br)cc(Br)c2c1C(=O)c1ccccc1C2=O
inactive: [1]; [7] 5% | [1]; [8] -1% | [1]; at 50.0 µM -10.6% | [2]; [7] 2% | [2]; [8] 0% | [2]; at 50.0 µM -9.45% | [3]; [7] 3% | [3]; [8] 0% | [3]; at 50.0 µM 11.6% | [4]; [7] 0% | [4]; [8] 3% | [4]; at 50.0 µM 41.9% | [5]; [7] 1% | [5]; [8] 4% | [5]; at 50.0 µM 7.65% | [6]; [7] 9% | [6]; [8] -1% | [6]; at 50.0 µM 4.5%

NCC(O)c1cccc(O)c1 (configuration not stated)
inactive: [1]; [7] -18% | [2]; [7] -12% | [2]; [8] 50% | [2]; at 50.0 µM 40.2% | [3]; [7] -8% | [3]; [8] 51% | [3]; at 50.0 µM 66.3% | [4]; [7] 24% | [4]; [8] 65% | [4]; at 50.0 µM 60% | [5]; [7] 12% | [6]; [7] 11% | [6]; at 50.0 µM 65.3%
active: [1]; [8] 77% | [1]; at 50.0 µM 70.3% | [5]; [8] 77% | [5]; at 50.0 µM 75.2% | [6]; [8] 92%

N=P(c1ccccc1)(c1ccccc1)c1ccccc1 (tested in a mixture with another compound)
inactive: [1]; [7] 10% | [1]; [8] 32% | [1]; at 50.0 µM 62.2% | [2]; [7] 6% | [2]; [8] 25% | [2]; at 50.0 µM 17.3% | [3]; [7] 14% | [3]; [8] 32% | [3]; at 50.0 µM 44.1% | [4]; [7] -3% | [4]; [8] 10% | [4]; at 50.0 µM 25.4% | [5]; [7] -1% | [5]; [8] 29% | [5]; at 50.0 µM 19.1% | [6]; [7] 6% | [6]; [8] 27% | [6]; at 50.0 µM 59.9%

CCOC(=O)N(C(=O)c1ccc([As]=O)cc1)C(=O)c1ccc([As]=O)cc1 (configuration not stated)
inactive: [1]; [7] 8% | [2]; [7] 5% | [3]; [7] 10% | [4]; [7] -4% | [5]; [7] 11% | [6]; [7] 6%
active: [1]; [8] 98% | [1]; at 50.0 µM 99.2% | [2]; [8] 99% | [2]; at 50.0 µM 99.3% | [3]; [8] 100% | [3]; at 50.0 µM 99.5% | [4]; [8] 99% | [4]; at 50.0 µM 99% | [5]; [8] 99% | [5]; at 50.0 µM 89.3% | [6]; [8] 99% | [6]; at 50.0 µM 98.7%

CC(=O)OC1CCC2(C)C3=C(CCC2C1(C)C)C1(C)CCC(C(C)CCC2NC2(C)C)C1(C)CC3 (configuration not stated)
inactive: [1]; [7] -22% | [1]; at 50.0 µM 22.6% | [2]; [7] 3% | [2]; [8] 66% | [2]; at 50.0 µM 2.5% | [3]; [7] 23% | [4]; [7] 2% | [4]; [8] 23% | [4]; at 50.0 µM -29.1% | [5]; [7] -1% | [5]; at 50.0 µM 10.8% | [6]; [7] 6% | [6]; at 50.0 µM 11.2%
active: [1]; [8] 86% | [3]; [8] 98% | [3]; at 50.0 µM 95.8% | [5]; [8] 79% | [6]; [8] 84%
